“And” between values parts separate entries of the source, which are not always exact repeats. Identical values can stand only once. Inconclusive results are not listed. Entries that show only a call come without a potency. A number with no mark means an inactive call. The source made the active and inactive calls. Calls come from the whole dose curve; as a rule, active = well fitted inhibition curve with a large enough effect in the signal ratio in the repeat runs (not every such curve was filed as active); inconclusive = weak or mixed curves, or effect the other way; inactive = no such curve, though single readings can be large or run the other way; the % refers to the signal ratio.
These molecules were tested against Glucocorticoid receptor (Homo sapiens) (UniProt P04150) (assay: qHTS assay to identify small molecule antagonists of the glucocorticoid receptor (GR) signaling pathway (AID 720692)). Settings: GR-bla HeLa, beta-lactamase FRET ratio, dexamethasone-stimulated, 18 h; series mostly up to 58.5 µM; activity change, negative = inhibition: at the top concentration.
Chain of Glucocorticoid receptor (Homo sapiens) (P04150 whole entry, looked up): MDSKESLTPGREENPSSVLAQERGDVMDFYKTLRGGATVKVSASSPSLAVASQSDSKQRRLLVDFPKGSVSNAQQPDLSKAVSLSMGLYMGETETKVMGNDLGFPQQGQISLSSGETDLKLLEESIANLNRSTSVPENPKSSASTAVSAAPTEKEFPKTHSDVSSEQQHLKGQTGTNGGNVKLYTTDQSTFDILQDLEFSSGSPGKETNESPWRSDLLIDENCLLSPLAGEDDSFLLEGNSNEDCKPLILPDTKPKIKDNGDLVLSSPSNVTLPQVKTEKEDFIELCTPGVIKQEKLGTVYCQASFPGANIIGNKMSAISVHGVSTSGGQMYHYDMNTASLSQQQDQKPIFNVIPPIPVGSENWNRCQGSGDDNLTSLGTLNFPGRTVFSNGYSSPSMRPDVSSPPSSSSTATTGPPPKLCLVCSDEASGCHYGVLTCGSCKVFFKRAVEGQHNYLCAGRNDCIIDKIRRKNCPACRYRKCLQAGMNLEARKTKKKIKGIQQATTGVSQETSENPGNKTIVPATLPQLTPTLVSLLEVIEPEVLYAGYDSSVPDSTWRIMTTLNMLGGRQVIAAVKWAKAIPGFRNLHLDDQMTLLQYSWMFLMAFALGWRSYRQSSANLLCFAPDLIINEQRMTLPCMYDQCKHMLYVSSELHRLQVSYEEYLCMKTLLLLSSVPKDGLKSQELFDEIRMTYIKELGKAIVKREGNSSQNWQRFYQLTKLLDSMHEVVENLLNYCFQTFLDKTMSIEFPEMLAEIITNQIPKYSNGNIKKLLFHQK
Description: U.S. Tox21 Program National Center for Advancing Translational Sciences [NCATS] NIH Chemical Genomics Center [NCGC] U.S. Environmental Protection Agency [EPA] National Institutes of Environmental Health Sciences [NIEHS] National Toxicology Program [NTP] U.S. Food and Drug Administration [FDA] Tox21 Assay Overview: The Glucocorticoid receptor (GR) is one of the members of the nuclear receptor family of ligand-dependent transcription factors. GR plays a critical role in carbohydrate, protein and lipid metabolisms and programmed cell death. CellSensor GR-bla HeLa cell line (Invitrogen) contains a beta-lactamase reporter gene under the control of the glucocorticoid response element stably integrated into HeLa cells, a cervical cancer cell line that expresses glucocorticoid receptor. The activation of the reporter gene under culture conditions can be detected by fluorescence intensity. This cell line has been used to screen the Tox21 10K compound library and to identify the compounds that inhibit the GR signaling.
Tox21 Assay Protocol Summary: The GR-bla HeLa cells were dispensed at 1500 cells/5 ul/well in 1536-well black wall/clear bottom plates using a Multidrop Combi (ThermoFisher Scientific, Waltham, MA) dispenser. After the assay plates were incubated at a 37 C/5% CO2 incubator for 4 hours, 23 nL of compounds dissolved in DMSO, positive controls or DMSO only was transferred to the assay plate by a pintool station (Kalypsys, San Diego, CA), followed by addition of 1 uL of dexamethasone (5 nM, final concentration in the well). The plates were incubated at 37 C for 18 hours. After 1 uL of LiveBLAzerTM B/G FRET substrate was added using a Flying Reagent Dispenser (Aurora Discovery, San Diego, CA), the plates were incubated at room temperature for 2 hours, and fluorescence intensity was measured by an Envision plate reader (PerkinElmer, Shelton, CT).
Potency is the fitted concentration of half-maximal effect.

SMILES | activity change, negative = inhibition | Potency
CCC(O)OC(O)CC (stereo not given) | 6.82% | –
CCCCC(CC)COC(=O)CCCCC(=O)OCC(CC)CCCC (stereo not given) | – | inactive
CCCCN(CCCC)CCCC | 0.374% | –
O=C(CC(C(=O)OC1CCCCC1)S(=O)(=O)O)OC1CCCCC1 (stereo not given) | – | inactive
CC(=O)Nc1ccccc1 | – | inactive
Cc1cnc(C(=O)NCCc2ccc(S(=O)(=O)NC(=O)NC3CCCCC3)cc2)cn1 | – | inactive
C[Si](O[Si](C)(C)C)O[Si](C)(C)C | – | inactive
CCCCCC/C(C=O)=C\c1ccccc1 | -6.25% [at 78.9 µM] | –
CC1=C(C)S(=O)(=O)CCS1(=O)=O | – | inactive
CCC(O)OCCCOC (stereo not given) | – | inactive
CCN(CC)CCCC(C)Nc1ccnc2cc(Cl)ccc12 (stereo not given) | – | inactive
CC(=O)CC(=O)Nc1ccccc1 | – | inactive
COCCCOc1ccnc(CS(=O)c2nc3ccccc3[nH]2)c1C (stereo not given) | -1.36% | –
CCCCCC1=CCCC1=O | -14.7% | –
Cc1ccc(N(C)C)cc1 | – | inactive
CC[C@H](C)C(=O)O[C@H]1C[C@@H](C)C=C2C=C[C@H](C)[C@H](CC[C@@H]3C[C@@H](O)CC(=O)O3)[C@H]21 | – | 21.3 µM (active)
CCN(CC)c1ccc(C(=O)c2ccccc2C(=O)O)c(O)c1 | – | inactive
OCCOCCOCCO | – | inactive
c1ccc2scnc2c1 | – | inactive
C/C=C1/CC2C=CC1C2 (stereo not given) | -3.05% | –

SMILES | activity change, negative = inhibition | Potency
O=C(O)CCCCCCCCCCC(=O)O | – | inactive
CC(C)(N)CO | – | inactive
Fc1ccc(Br)cc1 | 5.53% [at 78.9 µM] | –
CC(O)COCC(C)O (stereo not given) | – | inactive
O=P(OC(CCl)CCl)(OC(CCl)CCl)OC(CCl)CCl | – | 21.8 µM (active) and 30.9 µM (active)
CN(C)CCCN | – | inactive
CCCCC(CC)COC(=O)CS (stereo not given) | -11.4% | –
O=C(O)c1ccc(C(=O)O)cc1 | – | inactive
CCCCCCCCC/C=C/CC1CC(=O)OC1=O (stereo not given) | – | 49 µM (active)
CC(c1cc2ccccc2s1)N(O)C(N)=O (stereo not given) | – | inactive
Oc1cccc2ccccc12 | 0.994% [at 78.9 µM] | –
CCCCC(CC)CO (stereo not given) | – | inactive
O=C(O)CCCC[C@@H]1SC[C@@H]2NC(=O)N[C@@H]21 | -0.55% | –
Cc1ccc2oc(=O)ccc2c1 | -1.59% | –
CC1=CC(=O)NS(=O)(=O)O1 | – | inactive
CC1CCC2CC1C2(C)C (stereo not given) | – | inactive
CSCCC=O | – | inactive
ON=C1CCCCC1 | – | inactive
O=[N+]([O-])c1ccc(/C=C/c2ccc([N+](=O)[O-])cc2S(=O)(=O)O)c(S(=O)(=O)O)c1 | -11.9% | –
c1ccc2c(c1)ccc1ccccc12 | -1.06% | –
